An excerpt weighted towards active compounds, which were near 21% of everything screened.
Pf growth 96h: Primary qHTS for delayed death inhibitors of the malarial parasite plastid, 96 hour incubation; P. falciparum luciferase reporter growth, 96 h; Potency, µM (titrated, usually from 28.7 µM), for the others: at the top dose activity change, negative = inhibition, most hits filed as inhibitors; 6.9% of 320,000 active; AID 504834, 2011; note: potency is the fitted concentration of half-maximal effect; % is set by controls: 0 for no effect and ±100 for the full control effect
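Cell-based qHTS: luciferase-tagged P. falciparum in erythrocytes (2% hematocrit, 0.05% parasitemia final) incubated with compounds for 96 hours, 37 C, 5% CO2; luciferase detection reagent then added and luminescence measured.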
NS1 inh: qHTS Assay for Inhibitors of Influenza NS1 Protein Function. Potency, µM (highest dose often 46.1 µM), inactives show top-dose activity, positive = more growth. 0.4% of 270,000 active; calls by dose curve; note: potency is the fitted concentration of half-maximal effect; actives are rising curves; nearly all actives have a fitted effect of over 50% in size
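Read-out: OD600 growth recovery of NS1-expressing budding yeast. Cells grown overnight at 30C in -URA glucose medium, washed, resuspended and diluted 1:100 in 2% galactose assay medium, pH 6.0. Same strain lacking NS1 served as positive control.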
Pf growth 48h: Primary qHTS for delayed death inhibitors of the malarial parasite plastid, 48 hour incubation; P. falciparum luciferase growth in erythrocytes, 48 h; Potency, µM (highest dose often 28.7 µM), for inactives: top-dose activity change, negative = inhibition, actives largely listed as inhibitors; 5.9% of 310,000 active; AID 504832, 2011; note: potency is the fitted concentration of half-maximal effect; % is set by controls: 0 for no effect and ±100 for the full control effect
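Cell-based growth assay: transgenic P. falciparum expressing firefly luciferase, cultured in red cells within RPMI 1640 containing 0.5% w/v Albumax, 24 mM bicarbonate and gentamycin. A drop in luciferase activity indicates inhibition.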
Shiga inhibitor: A qHTS for Small Molecule Inhibitors of Shiga Toxin. Vero cells, Shiga toxin protein synthesis inhibition reporter. inhibition, % at 38.7 µM. 9.2% of 290,000 active. AID 2315, 2010; in the data active = inhibition mostly above about 28%, no sharp cut-off; inactive = mostly below about 43%; note: 0% is about no effect
CHX counter: Cycloheximide Counterscreen for Small Molecule Inhibitors of Shiga Toxin. cell reporter, cycloheximide protein synthesis inhibition counterscreen. max response, %. 12% of 300,000 active; in the data active = max response mostly above about 13%, no sharp cut-off; inactive = mostly below about 14%; note: read at 38.3 µM for the half of the compounds with a filed dose; 0% is about no effect
* hit, by the source's call; i = inactive; ? = inconclusive; · = not tested or not shown; [ ] = dose if it differs, or a comment. Unless noted, calls come from the whole dose curve; as a rule, active = well fitted inhibition curve with a large enough effect; inconclusive = small, poorly fitted or top-dose-only effect, or another doubt; inactive = no such curve, though single readings can be large or run the other way.

SMILES	Pf growth 96h	NS1 inh	Pf growth 48h	Shiga inhibitor	CHX counter
O=C1NC(Cc2c[nH]c3ccccc23)C(=O)N1Cc1ccc(CN2C(=O)NC(Cc3c[nH]c4ccccc34)C2=O)cc1 (centres undefined)	-19%	?	5.2µM*	-8	1
NNc1nc2ccccc2c(=O)n1Cc1ccccc1	?	9%	59%	43*	29*
CC1(C)CC(=O)C2=C(C1)N(c1ccc(F)cc1)C(=O)CC2c1ccsc1 (centres undefined)	3.3µM*	6%	·	-13	-7
O=C(CN1CCN(C(=O)c2ccco2)CC1)Nc1ccc(Br)cc1	33%	-41%	?	-12	5
C/C(=N\Nc1ccc([N+](=O)[O-])cc1[N+](=O)[O-])C(C)C(C)C (centres undefined)	?	·	-4%	10	-3
CCc1ccc2nc(N3CCC(C(=O)N4CCC5(CC4)OCCO5)CC3)sc2c1	?	·	60%	131*	58*
Cc1ccc(C(=O)CSc2nc3ccccc3o2)cc1	?	-2%	·	50	26*
CCN(CC(=O)Nc1ccccc1C(F)(F)F)C(=O)CCOc1ccc(C)cc1	1%	·	18%	·	·
O=C(CCCn1c(=O)c2sccc2n(Cc2ccc(F)cc2)c1=O)NCc1ccco1	254%	-5%	?	-5	-1
N/C(=N\OC(=O)COc1ccc2ccccc2c1)c1ccccn1	88%	-68%	92%	128*	67*
O=[N+]([O-])c1ccc(OCC2CC(c3ccccc3)=NO2)cc1 (centres undefined)	21%	3%	18%	8	1
O=C(CCC1CCCC1)NNC(=O)c1cccc(Cl)c1	?	-10%	84%	-1	6
CCOC(=O)c1c(C)[nH]c(C(=O)OCC(=O)Nc2cccnc2Cl)c1C	10%	·	4%	·	·
CC(C)NC(=O)COc1coc(CN2CCN(c3ccccc3F)CC2)cc1=O	?	-1%	?	-11	13
CC(=O)N1CCN(c2ccc(NC(=O)c3ccc(Cl)cc3)cc2)CC1	?	19%	-4%	-12	-4
CCOC(=O)C1CCCN(S(=O)(=O)c2cc(Br)cc3c2N(C(=O)C2CC2)CC3)C1 (centres undefined)	36%	-100%	3.3µM*	-27	2
CC(=O)c1cccc(NC(=O)CCCCCn2nnc3ccccc3c2=O)c1	3.3µM*	-1%	6.6µM*	3	6
Cc1cccc(CC(=O)OCn2nnc3ccccc3c2=O)c1	-3%	-9%	-1%	-3	-2
CCc1ccc(CN(C)C(=O)C2=CC=CN3CCS(=O)(=O)N=C23)cc1	45%	·	3%	·	·
NC1=NS(=O)(=O)NC1c1cccc(F)c1 (centres undefined)	-58%	·	3%	19	9
Cc1cc2nc(-c3ccc[nH]c3=O)n(Cc3ccc(F)cc3)c2cc1C	-11%	-1%	-4%[0.00184 µM]	23	12*
Cc1cc(C)n(-c2nc3ccccc3s2)n1	13%	-4%	140%	109*	56*
COc1ccc(-c2cn3cccnc3n2)cc1NC(=O)Nc1cc(C)ccc1C	12µM*	·	?	·	·
O=C(NCc1ccccn1)c1ccc2nc(C3CCCCC3)oc2c1	?	-17%	42%	32*	22*
O=C(N/N=C/c1ccccc1[N+](=O)[O-])C(=O)N1CCCC1	-6%	4%	73%	52*	20*
CC(=O)c1ccc(N2CCN(C(=O)c3ccc(C(=O)c4ccccc4)cc3)CC2)cc1	5.2µM*	·	-2%	·	·
O=C(Nc1ccc(Cl)cc1)Nc1cccnc1	?	-49%	·	55*	37*
Cc1ccc(NC(=O)CSc2nnc3ccc(-c4ccncc4)nn23)cc1	80%	·	22%	·	·
c1ccc(-c2cc(-c3cc(-c4ccccn4)[nH]n3)n[nH]2)nc1	·	0%	·	·	·

Screening data deposited in PubChem by National Center for Advancing Translational Sciences (NCATS).
